Assay results as given in PubChem BioAssay (Tox21).
Records with an inconclusive call do not appear. Active and inactive are the calls of the source. Unless noted, calls follow the shape of the dose curve; as a rule, active = well fitted curve in the direction sought with a large enough effect in the repeat runs; inconclusive = weak or mixed curves; inactive = no such curve, though single readings can be large; an effect the other way counts as inactive or inconclusive.

Experiments:
[1] = qHTS RealTime-Glo MT Cell Viability Assay in HEK293 cells - 0 hour (AID 1224880); also: top concentration of the series differs between compounds; nearly all actives have a fitted effect of over 45% in size
Outline: (§1)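 HEK293 cells mixed with RealTime-Glo reagents (NanoLuc plus cell-permeant prosubstrate) at 600 cells/well, preincubated 5 h at 37 C/5% CO2, then given 23 nL compound in DMSO. Nonlytic luminescence from viable cells was read at 0, 8, 16, 24, 32 and 40 h.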

[2] = A CellTox Green Cytotoxicity Assay to monitor cytotoxicity in HEK293 cells - 32 hour (AID 1224881); also: nearly all actives have a fitted effect of over 40% in size
Outline: (§2)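 HEK293 cells premixed with CellTox Green dye were seeded at 600 cells/well and left 5 h at 37 C/5% CO2 before pin transfer of 23 nL compound in DMSO. Fluorescence from dye bound to dead-cell DNA was read during 40 h treatment.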

[3] = A CellTox Green Cytotoxicity Assay to monitor cytotoxicity in HepG2 cells - 0 hour (AID 1224882); also: nearly all actives have a fitted effect of over 35% in size
Outline: (§3)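 HepG2 cells were seeded together with the CellTox Green dye at 600 cells/well, left 5 h at 37 C/5% CO2, then given compounds in DMSO. Fluorescence from dye bound to dead-cell DNA was read repeatedly over 40 h of treatment at 37 C.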

[4] = A CellTox Green Cytotoxicity Assay to monitor cytotoxicity in HepG2 cells - 32 hour (AID 1224883); also: nearly all actives have a fitted effect of over 50% in size
Outline: as §3

[5] = A CellTox Green Cytotoxicity Assay to monitor cytotoxicity in HEK293 cells - 8 hour (AID 1224884); also: nearly all actives have a fitted effect of over 35% in size
Outline: as §2

[6] = qHTS RealTime-Glo MT Cell Viability Assay in HEK293 cells - 8 hour (AID 1224887); also: top concentration of the series differs between compounds; nearly all actives have a fitted effect of over 50% in size
Outline: as §1

[7] = A CellTox Green Cytotoxicity Assay to monitor cytotoxicity in HEK293 cells - 16 hour (AID 1224888); also: nearly all actives have a fitted effect of over 35% in size
Outline: as §2

[8] = qHTS RealTime-Glo MT Cell Viability Assay in HepG2 cells - 0 hour (AID 1224889); also: nearly all actives have a fitted effect of over 50% in size
Outline: (§4)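 qHTS, HepG2, 600 cells/well, RealTime-Glo (NanoLuc + prosubstrate) added with cells; 5 h preincubation; DMSO compound addition; 37 C; luminescence at 0/8/16/24/32/40 h.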

[9] = A CellTox Green Cytotoxicity Assay to monitor cytotoxicity in HepG2 cells - 8 hour (AID 1224890); also: nearly all actives have a fitted effect of over 45% in size
Outline: as §3

[10] = qHTS assay to identify small molecule antagonists of the estrogen receptor alpha (ER-alpha) signaling pathway using the BG1 cell line in the presence of 0.1 nM 17-beta-estradiol - cell viability counter screen (AID 1259241); also: nearly all actives have a fitted effect of over 40% in size
Outline: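 Viability in VM7Luc4E2 cells after 22 hr compound exposure under 0.1 nM 17beta-estradiol stimulation, by CellTiter-Fluor.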

[11] = qHTS assay to identify small molecule antagonists of the androgen receptor (AR) signaling pathway using the MDA cell line in the presence of 0.5 nM R1881 - cell viability counter screen (AID 1259242); also: nearly all actives have a fitted effect of over 45% in size
Outline: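 MDA-kb2 cells (human breast carcinoma, stably carrying MMTV-luciferase reporter) were exposed to compounds with 0.5 nM R1881 (final) for 16 hr at 37C, 0% CO2; viability then read as live-cell protease fluorescence (CellTiter-Fluor, 30 min) in the same wells.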

[12] = qHTS assay to identify small molecule HDAC inhibitors (AID 1259364); also: top concentration of the series differs between compounds; nearly all actives have a fitted effect of over 45% in size
Outline: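 Wild-type HCT-116 cells were plated overnight, exposed to compounds for 2 h at 37 °C, then given HDAC-Glo class I/II luminogenic reagent for 30 min at room temperature before luminescence was read.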

[13] = qHTS assay to identify small molecule HDAC inhibitors - cell viability counter screen (AID 1259365); also: series mostly up to about 92 µM; nearly all actives have a fitted effect of over 50% in size
Outline: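 Cytotoxicity was gauged in wild-type HCT-116 cells after a brief 2hr treatment with DMSO-dissolved compounds at 37C and 5% CO2, using CellTiter-Glo luminescence developed for 30min at room temperature.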

[14] = qHTS assay to identify small molecule agonists of the sonic hedgehog signaling (Shh) pathway - cell viability counter screen (AID 1259366); also: nearly all actives have a fitted effect of over 50% in size; also: potency is read from the fitted curve at half-maximal effect
Outline: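 Stable Gli1-Luc NIH/3T3 clone, 2,000 cells/well. Compound exposure 24hr at 37C. Read-out: CellTiter-Fluor fluorescence.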

[15] = qHTS assay to identify small molecule antagonists of the sonic hedgehog signaling (Shh) pathway - cell viability counter screen (AID 1259367); also: nearly all actives have a fitted effect of over 55% in size; also: potency is read from the fitted curve at half-maximal effect
Outline: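 After a 4 hr settling period, 3T3 Gli1-Luc cells were treated with DMSO-dissolved chemicals and conditioned medium, kept 24 hr at 37C in 5% CO2, and assayed for viability by CellTiter-Fluor fluorescence following 1 hr reagent incubation.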

[16] = qHTS RealTime-Glo MT Cell Viability Assay in HEK293 cells - 24 hour (AID 1224886); also: nearly all actives have a fitted effect of over 50% in size; also: potency is read from the fitted curve at half-maximal effect
Outline: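 Assay medium contained NanoLuc luciferase plus cell-permeant prosubstrate, added with HEK293 cells at 600 cells/well. After 5 h at 37 C/5% CO2 compounds were added; plates stayed at 37 C for 40 h with serial luminescence reads.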

[17] = target: Estrogen receptor (Homo sapiens) (UniProt P03372); assay: qHTS assay to identify small molecule antagonists of the estrogen receptor alpha (ER-alpha) signaling pathway using the BG1 cell line in the presence of 0.1 nM 17-beta-estradiol (AID 1259244); also: nearly all actives have a fitted effect of over 50% in size
Outline: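 VM7Luc4E2 cells (endogenous full-length ER-alpha, stable 4xERE-luciferase) were grown 5 days in phenol red-free medium with charcoal-stripped FBS, then exposed 22 h at 37C to compounds plus 0.1 nM (final) 17beta-estradiol; ONE-Glo luminescence read-out.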

[18] = qHTS RealTime-Glo MT Cell Viability Assay in HepG2 cells - 16 hour (AID 1224885); also: nearly all actives have a fitted effect of over 50% in size
Outline: as §4

[19] = qHTS assay to identify small molecule phospholipidosis (PLD) inducers (AID 1259344; active = well fitted curve in the direction sought with a large enough effect; an effect the other way counts as inactive or inconclusive)
Outline: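 HepG2 cells grown on collagen I take up LipidTOX Red while exposed to compound for 24 h; after fixation they are imaged at 20x and pit metrics are extracted.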

[20] = target: Androgen receptor (Homo sapiens) (UniProt P10275); assay: qHTS assay to identify small molecule antagonists of the androgen receptor (AR) signaling pathway using the MDA cell line in the presence of 0.5 nM R1881 (AID 1259243); also: nearly all actives have a fitted effect of over 50% in size; also: potency is read from the fitted curve at half-maximal effect
Outline: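 MDA-kb2 human breast carcinoma cells carrying an MMTV-luciferase reporter (AR- and GR-responsive) were plated, rested 5 hr at 37C, dosed with compounds, then stimulated with 0.5 nM R1881 (final) for 16 hr; luminescence was read after ONE-Glo.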

Measured: Potency

Sequence of Androgen receptor (Homo sapiens) (P10275 whole entry, looked up): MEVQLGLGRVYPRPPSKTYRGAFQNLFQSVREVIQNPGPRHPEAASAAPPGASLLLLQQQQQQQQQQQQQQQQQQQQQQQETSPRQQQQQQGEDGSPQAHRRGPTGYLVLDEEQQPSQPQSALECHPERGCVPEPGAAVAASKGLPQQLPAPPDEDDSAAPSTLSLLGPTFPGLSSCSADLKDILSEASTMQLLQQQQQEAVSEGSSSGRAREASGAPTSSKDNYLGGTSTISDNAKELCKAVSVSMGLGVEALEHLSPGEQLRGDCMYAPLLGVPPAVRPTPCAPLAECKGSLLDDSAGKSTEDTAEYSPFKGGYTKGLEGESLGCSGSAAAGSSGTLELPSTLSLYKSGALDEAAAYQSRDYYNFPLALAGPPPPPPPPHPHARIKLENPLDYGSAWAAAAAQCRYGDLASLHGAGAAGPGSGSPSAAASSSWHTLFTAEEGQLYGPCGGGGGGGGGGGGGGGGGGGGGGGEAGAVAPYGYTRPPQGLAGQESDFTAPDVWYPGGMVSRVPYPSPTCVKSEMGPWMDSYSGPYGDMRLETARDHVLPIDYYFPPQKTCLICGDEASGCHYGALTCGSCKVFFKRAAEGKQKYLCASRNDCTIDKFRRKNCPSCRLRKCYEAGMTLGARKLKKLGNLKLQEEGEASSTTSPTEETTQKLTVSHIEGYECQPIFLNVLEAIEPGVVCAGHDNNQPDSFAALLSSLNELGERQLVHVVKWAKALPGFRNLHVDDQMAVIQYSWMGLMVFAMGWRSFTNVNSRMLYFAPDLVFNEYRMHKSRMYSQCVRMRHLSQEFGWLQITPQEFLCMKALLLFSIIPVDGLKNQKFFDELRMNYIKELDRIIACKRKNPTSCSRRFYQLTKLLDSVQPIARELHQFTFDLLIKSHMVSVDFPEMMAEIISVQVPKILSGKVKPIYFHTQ
Sequence of Estrogen receptor (Homo sapiens) (P03372 whole entry, looked up): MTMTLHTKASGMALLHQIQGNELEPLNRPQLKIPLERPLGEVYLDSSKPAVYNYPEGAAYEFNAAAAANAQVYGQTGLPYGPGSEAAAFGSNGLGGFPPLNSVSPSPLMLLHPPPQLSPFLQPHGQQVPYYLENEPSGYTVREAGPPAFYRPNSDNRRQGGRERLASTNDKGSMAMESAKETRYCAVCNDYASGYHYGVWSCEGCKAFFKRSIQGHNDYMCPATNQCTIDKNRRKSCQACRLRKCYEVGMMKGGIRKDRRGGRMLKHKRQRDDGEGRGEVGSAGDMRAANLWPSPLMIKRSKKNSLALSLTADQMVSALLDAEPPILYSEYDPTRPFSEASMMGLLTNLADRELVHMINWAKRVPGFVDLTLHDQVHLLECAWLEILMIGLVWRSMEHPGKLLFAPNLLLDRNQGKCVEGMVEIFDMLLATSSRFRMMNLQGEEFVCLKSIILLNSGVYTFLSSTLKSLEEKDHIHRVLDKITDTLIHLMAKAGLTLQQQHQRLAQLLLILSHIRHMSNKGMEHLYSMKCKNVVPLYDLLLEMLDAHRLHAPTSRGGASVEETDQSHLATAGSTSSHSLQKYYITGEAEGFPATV

CCC(C)CCCC(C)(C)O (centres undefined)
not listed: [16] | [17] | [18] | [19] | [20]
inactive: all other assays above

CCCCCO
not listed: [6] | [18] | [19] | [20]
inactive: all other assays above

C/C=C1\[C@H]2C=C(C)C[C@]1(N)c1ccc(=O)[nH]c1C2
not listed: [5] | [6] | [17] | [20]
inactive: all other assays above

O=C(O)c1ccccc1-n1cc(C(=O)O)c(=O)c2cc(Nc3c(F)cc(F)cc3Cl)c(Cl)cc21
not listed: [5] | [19] | [20]
inactive: all other assays above

CC(C(=O)O)c1ccc2c(c1)Cc1cccnc1O2 (centres undefined)
not listed: [6] | [17] | [18]
inactive: all other assays above

CC(CN=Cc1ccccc1O)N=Cc1ccccc1O (centres undefined)
not listed: [5] | [17] | [19] | [20]
inactive: all other assays above

CCOc1cc(OCC)c(C(C)=O)cc1OCC
active: [16] 19.2 µM | [20] 26.8 µM | [14] 10.7 µM | [15] 8.48 µM
not listed: [6] | [10] | [18] | [19]
inactive: all other assays above

Cc1cc(C)n(CO)n1
not listed: [5] | [17] | [19] | [20]
inactive: all other assays above

C=C[Si](OCC)(OCC)OCC
not listed: [5] | [8] | [14] | [17] | [19] | [20]
inactive: all other assays above

O=C(O)c1ccc(O)c(O)c1
not listed: [5] | [17] | [19]
inactive: all other assays above

O=C(O)COCC(=O)O
not listed: [5] | [6] | [14] | [17] | [19] | [20]
inactive: all other assays above

CC(C(=O)O)c1ccc(/C=C2\CCCCC2=O)cc1 (centres undefined)
not listed: [12] | [16] | [17] | [18] | [20]
inactive: all other assays above

O=C1CCCN1CCO
not listed: [5] | [6] | [19] | [20]
inactive: all other assays above

CCC(CC)C(=O)O
not listed: [5] | [19] | [20]
inactive: all other assays above

CC(=O)S[C@H](C(=O)N[C@H]1Cc2ccccc2[C@H]2CCC[C@@H](C(=O)O)N2C1=O)C(C)C
not listed: [6] | [17] | [18] | [19] | [20]
inactive: all other assays above

O=C(O)c1cc(C(=O)O)c(C(=O)O)cc1C(=O)O
not listed: [5] | [16] | [19]
inactive: all other assays above
